Test results taken from PubChem BioAssay (NCATS).
Results filed as inconclusive are left out. Active and inactive are the calls of the source. The call rests on the fitted dose curve; in most records, active means well fitted inhibition curve with a large enough effect; inconclusive means small, poorly fitted or top-dose-only effect; inactive means flat fitted curve, though single readings scatter. Where a SMILES comes first, the peptide text is derived from it. Bridges are numbered along the chain shown (N, C = ends). [ ]: non-standard residue; d: D form. hArg = N=C(N)NCCCC[C@H](N)C(=O)O; Mpa = O=C(O)CCS

tested on: CP291; assay: qHTS profiling for inhibitors of Plasmodium falciparum proliferation (AID 504749);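 further: 0% = DMSO vehicle and full inhibition = artemisinin control; nearly all actives have a fitted effect of over 60% in size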; conditions: P. falciparum in erythrocytes, SYBR Green DNA, 72 h; series mostly up to 28.7 µM; activity, negative = inhibition: at the top concentration
Procedure, shortened: (§1)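 SYBR Green fluorescence (ex 485 nm, em 535 nm) reports parasite DNA after 72 h compound exposure of infected red cells at 0.3% parasitemia, 2.5% hematocrit; signal normalized to 0.29 uM artemisinin and vehicle wells.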

| SMILES | activity, negative = inhibition |
| --- | --- |
| O=C(Cn1ccnc1[N+](=O)[O-])NCCO | -5.75% (inactive) |
| Cc1c(C)c2c(c(C)c1OC(=O)c1cccnc1)CC[C@@](C)(CCC[C@H](C)CCC[C@H](C)CCCC(C)C)O2 | -0.548% (inactive) |
| COc1ccc2cc(CCC(C)=O)ccc2c1 | 0.427% [at 12.8 µM] (inactive) |
| CN(C/C=C/C#CC(C)(C)C)Cc1cccc2ccccc12 | -10.4% (inactive) |
| CCN(CC)CCc1nc(-c2ccccc2)no1 | -6.59% [at 12.8 µM] (inactive) |
| COc1nccnc1NS(=O)(=O)c1ccc(N)cc1 | 5.59% (inactive) |
| Cn1c([N+](=O)[O-])cnc1COC(N)=O | 3.97% (inactive) |
| COC(=O)c1ccc(O)cc1 | -3.88% (inactive) |
| CC[N+](CC)(CC(=O)Nc1c(C)cccc1C)Cc1ccccc1 | -0.926% (inactive) |
| CC1CCN(CCCC(=O)c2ccc(F)cc2)CC1 | -10.5% (inactive) |
| COc1ccccc1OC(=O)Oc1ccccc1OC | 4.77% (inactive) |
| O=C(/C=C/c1ccccc1)OCc1ccccc1 | -0.762% (inactive) |
| Cc1c(Cn2ccnc2)c2ccccc2n1CCC(=O)O | 2.7% (inactive) |
| NC(=O)[C@@H]1CSSCCC(=O)N[C@@H](CCCCN=C(N)N)C(=O)NCC(=O)N[C@@H](CC(=O)O)C(=O)N[C@@H](Cc2c[nH]c3ccccc23)C(=O)N2CCC[C@H]2C(=O)N1 ([Mpa][hArg]GDWPC-NH2; disulfide 1-7) | 3.78% (inactive) |
| N[C@@H](Cc1ccc(O)cc1)C(=O)O | -1.83% (inactive) |
| C[C@@H]1O[C@@H](OC[C@H]2O[C@@H](Oc3c(-c4ccc(O)c(O)c4)oc4cc(O)cc(O)c4c3=O)[C@H](O)[C@@H](O)[C@@H]2O)[C@H](O)[C@H](O)[C@H]1O | -5.73% (inactive) |

| SMILES | activity, negative = inhibition |
| --- | --- |
| Cc1onc(-c2ccccc2)c1-c1ccc(S(N)(=O)=O)cc1 | -0.373% (inactive) |
| Cc1ccsc1C(=CCCN1CCC[C@@H](C(=O)O)C1)c1sccc1C | 1.71% (inactive) |
| CCCCCCCC(=O)OCC(COC(=O)CCCCCCC)OC(=O)CCCCCCC | -6.5% (inactive) |
| CN/C(=C\[N+](=O)[O-])NCCSCc1csc(CN(C)C)n1 | -3.11% [at 12.8 µM] (inactive) |
| CCN1CC(CCN2CCOCC2)C(c2ccccc2)(c2ccccc2)C1=O (configuration not stated) | -6.58% (inactive) |
| NS(=O)(=O)c1ccc(C(=O)O)cc1 | 2.09% (inactive) |
| CCOC(N)=O | 1.7% (inactive) |
| Cc1c(NC(C)C)c(=O)n(-c2ccccc2)n1C | 3.99% (inactive) |
| CCOc1ccc(C(=O)OCCN(CC)CC)cc1 | -5.82% (inactive) |
| O=C(OOC(=O)c1ccccc1)c1ccccc1 | -1.66% (inactive) |
| C=CCSCC1Nc2cc(Cl)c(S(N)(=O)=O)cc2S(=O)(=O)N1 (configuration not stated) | -2.29% (inactive) |
| Cc1c(NC(=O)c2cccnc2)c(=O)n(-c2ccccc2)n1C | -12% [at 12.8 µM] (inactive) |
| CCCCCCCCCCC(CO)CCCCCCCC (configuration not stated) | -21.1% (inactive) |
| CCOc1cc(NC(C)=O)ccc1C(=O)OC | 3.51% (inactive) |
| Cc1ncc(CO)c(CN)c1O | 6.35% (inactive) |

tested on: CP297; assay: as above; conditions: P. falciparum in erythrocytes, SYBR Green DNA, 72 h; series mostly up to 28.7 µM; activity, negative = inhibition: at the top concentration
Procedure, shortened: as §1

| SMILES | activity, negative = inhibition |
| --- | --- |
| Cc1c(C)c2c(c(C)c1OC(=O)c1cccnc1)CC[C@@](C)(CCC[C@H](C)CCC[C@H](C)CCCC(C)C)O2 | 2.96% (inactive) |
| COc1ccc2cc(CCC(C)=O)ccc2c1 | -0.408% [at 12.8 µM] (inactive) |
| CN(C/C=C/C#CC(C)(C)C)Cc1cccc2ccccc12 | -14% (inactive) |
| CCN(CC)CCc1nc(-c2ccccc2)no1 | -15.8% [at 12.8 µM] (inactive) |
| COc1nccnc1NS(=O)(=O)c1ccc(N)cc1 | 12.5% (inactive) |
| Cn1c([N+](=O)[O-])cnc1COC(N)=O | 2.02% (inactive) |
| COC(=O)c1ccc(O)cc1 | -2.96% (inactive) |
| CC[N+](CC)(CC(=O)Nc1c(C)cccc1C)Cc1ccccc1 | 5.54% (inactive) |
| CC1CCN(CCCC(=O)c2ccc(F)cc2)CC1 | -19.7% (inactive) |
| CN1CCCN=C1COC(=O)C(O)(c1ccccc1)C1CCCCC1 (configuration not stated) | -1.6% (inactive) |
| O=C(/C=C/c1ccccc1)OCc1ccccc1 | 10.8% (inactive) |
| Cc1c(Cn2ccnc2)c2ccccc2n1CCC(=O)O | -0.6% (inactive) |
| NC(=O)[C@@H]1CSSCCC(=O)N[C@@H](CCCCN=C(N)N)C(=O)NCC(=O)N[C@@H](CC(=O)O)C(=O)N[C@@H](Cc2c[nH]c3ccccc23)C(=O)N2CCC[C@H]2C(=O)N1 ([Mpa][hArg]GDWPC-NH2; disulfide 1-7) | -0.98% (inactive) |
| N[C@@H](Cc1ccc(O)cc1)C(=O)O | -14.6% (inactive) |
| CC1CCc2cc(F)cc3c(=O)c(C(=O)O)cn1c23 (configuration not stated) | 2.16% (inactive) |
| C[C@@H]1O[C@@H](OC[C@H]2O[C@@H](Oc3c(-c4ccc(O)c(O)c4)oc4cc(O)cc(O)c4c3=O)[C@H](O)[C@@H](O)[C@@H]2O)[C@H](O)[C@H](O)[C@H]1O | 0.823% (inactive) |

| SMILES | activity, negative = inhibition |
| --- | --- |
| Cc1onc(-c2ccccc2)c1-c1ccc(S(N)(=O)=O)cc1 | 6.98% (inactive) |
| COc1ccc(C(=O)NCc2ccc(OCCN(C)C)cc2)cc1OC | -9.76% (inactive) |
| Cc1ccsc1C(=CCCN1CCC[C@@H](C(=O)O)C1)c1sccc1C | -0.489% (inactive) |
| CCCCCCCC(=O)OCC(COC(=O)CCCCCCC)OC(=O)CCCCCCC | 6.72% (inactive) |
| CN/C(=C\[N+](=O)[O-])NCCSCc1csc(CN(C)C)n1 | 0.622% [at 12.8 µM] (inactive) |
| NS(=O)(=O)c1ccc(C(=O)O)cc1 | -1.54% (inactive) |
| CCOC(N)=O | -3.02% (inactive) |
| Cc1c(NC(C)C)c(=O)n(-c2ccccc2)n1C | -0.38% (inactive) |
| CCOc1ccc(C(=O)OCCN(CC)CC)cc1 | -3.37% (inactive) |
| C=CCSCC1Nc2cc(Cl)c(S(N)(=O)=O)cc2S(=O)(=O)N1 (configuration not stated) | 0.398% (inactive) |
| Cc1c(NC(=O)c2cccnc2)c(=O)n(-c2ccccc2)n1C | -2.67% [at 12.8 µM] (inactive) |
| CCCCCCCCCCC(CO)CCCCCCCC (configuration not stated) | 3.13% (inactive) |
| CCOc1cc(NC(C)=O)ccc1C(=O)OC | -1.67% (inactive) |
| Cc1ncc(CO)c(CN)c1O | 2.32% (inactive) |
| NS(=O)(=O)c1ccc(NC(=O)CCC(=O)O)cc1 | -5.8% (inactive) |
